FGF22 binding – binders of human FGF22 protein, primary screen, FGF22 synaptogenesis inhibitor project, biophysical, thermal shift, single point. Fibroblast growth factor 22 (Homo sapiens), Q9HCT0. recombinant FGF22 thermal shift, SYPRO orange fluorescence; percent of sucrose octasulfate shift, DMSO zero. activity (Tm shift, normalised), % at 9.99 µM. 340,000 tested, 1.5% active. AID 651658, 2012;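 active = mean Tm shift, scaled 0 neutral to 100 positive control, at about 1.3% or above, every replicate too, limit read from the data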
Target sequence (Q9HCT0 whole entry, looked up): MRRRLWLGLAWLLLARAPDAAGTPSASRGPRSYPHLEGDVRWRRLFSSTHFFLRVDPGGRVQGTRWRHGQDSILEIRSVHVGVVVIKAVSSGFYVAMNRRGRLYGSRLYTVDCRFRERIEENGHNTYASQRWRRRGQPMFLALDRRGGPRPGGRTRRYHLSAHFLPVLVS
ERAP1 inh – human ERAP1 aminopeptidase inhibitors, primary screen, biochemical, single point, plate reader. recombinant ERAP1, Leu-AMC fluorescence, 60 min. inhibition, % at 10.7 µM. 340,000 tested, 0.15% active. AID 652197, 2013;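 active = mean replicate inhibition of at least 30%, or all replicates individually reaching that 30% level; inactive = mean below 30% and not every replicate reaching it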;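 note: 0% = neutral control wells and 100% = L-leucinethiol positive control wells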
Casp6 inh – human caspase-6 inhibitors, primary screen, biochemical, VEID-R110 fluorescence, single point, set 2. P55212. purified caspase-6, Z-VEID-R110 cleavage fluorescence. inhibition, % at 12.5 µM. 350,000 tested, 0.53% active. AID 686996, 2013;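 active = mean inhibition across replicates at least about 35%, with every replicate also reaching that limit, limit read from the data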;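 note: 0% = median of neutral control wells and 100% = no fluorescence left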
Target sequence (P55212 24-179 limits assumed): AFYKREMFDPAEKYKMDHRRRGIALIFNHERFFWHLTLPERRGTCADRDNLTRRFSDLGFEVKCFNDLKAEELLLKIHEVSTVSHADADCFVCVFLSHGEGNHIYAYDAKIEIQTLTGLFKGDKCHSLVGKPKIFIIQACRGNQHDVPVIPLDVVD
Target sequence (P55212 194-293 limits assumed): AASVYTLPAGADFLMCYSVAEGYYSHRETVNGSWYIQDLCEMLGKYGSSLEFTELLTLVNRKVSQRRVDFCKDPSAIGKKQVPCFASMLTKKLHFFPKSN
SIRT5 inh – SIRT5 desuccinylase inhibitors, primary screen, biochemical, fluorescence imaging, single point, set 5; inhibition, % at 15 µM; NAD-dependent protein deacylase sirtuin-5, mitochondrial (Homo sapiens), Q9NXA8; 330,000 tested, 1.1% active; Purified SirT5, succinyl-peptide AMC, trypsin-coupled fluorescence; in the data active = inhibition above about 15%
* marks the source's active call; other numbers are inactive results; ! = a repeat was not active. Rows were chosen to be rich in hits. Some 3.1% of all compounds tested hit in one or more screens of this group.

`COC(=O)[C@@H]1[C@@H](CO)[C@@H]2Cn3c(ccc(-c4ccncc4)c3=O)[C@H]1N2S(=O)(=O)c1ccccc1C` gave FGF22 binding 0, ERAP1 inh 1, Casp6 inh 0 and SIRT5 inh -66.
`CC(=O)N1[C@@H]2c3ccc(-c4cccc(C(=O)N(C)C)c4)c(=O)n3C[C@H]1[C@H](CO)[C@H]2C(=O)O` gave ERAP1 inh -2, Casp6 inh 0 and SIRT5 inh -38.
`O=C1NC(=S)NC(=O)C1=Cc1cccn1-c1ccc(O)cc1` gave FGF22 binding 0, ERAP1 inh 2, Casp6 inh 88* and SIRT5 inh 53*.
COc1ccc(CN2C(=O)NC(=O)/C(=C/c3ccc([N+](=O)[O-])s3)C2=O)cc1 was read as FGF22 binding 0, ERAP1 inh 0, Casp6 inh 44* and SIRT5 inh 41*.
Screening COc1ccc2cc(C(=O)C3CCCN(C4CCOCC4)C3)ccc2c1 (stereo unspecified) returned FGF22 binding 0, ERAP1 inh 3, Casp6 inh -3 and SIRT5 inh -36.
`CN1[C@@H]2Cn3c(cccc3=O)[C@H]1[C@@H](C(=O)NCC1CC1)[C@@H]2CO` gave FGF22 binding 0, ERAP1 inh 3, Casp6 inh 0 and SIRT5 inh 2.
`Cc1ccc(OC(=O)N(C)C[C@H]2OCc3ccccc3-c3c(n(C)c4ccccc34)C(=O)N([C@H](C)CO)C[C@@H]2C)cc1` gave ERAP1 inh 1, Casp6 inh -1 and SIRT5 inh 11.
For COc1c(C)cc(C(=O)C2CCCN(Cc3cccc(C)n3)C2)cc1C (stereo unspecified) the results were FGF22 binding 44*, ERAP1 inh -3, Casp6 inh 1 and SIRT5 inh -3.
`O=C1NC(=O)N(c2ccc3c(c2)OCO3)C(=O)/C1=C\c1ccc(-c2ccccc2C(=O)O)o1` gave FGF22 binding 0, Casp6 inh 43* and SIRT5 inh 5.
`O=C(O)[C@@H]1[C@@H](CO)[C@@H]2Cn3c(ccc(-c4ccncc4)c3=O)[C@H]1N2C(=O)C1CCCC1` gave ERAP1 inh -6, Casp6 inh 1 and SIRT5 inh -79.
`COc1ccc(/C=C2/C(=O)N(Cc3ccco3)C(=O)N(C(C)C)C2=O)cc1` gave FGF22 binding 0, ERAP1 inh 11, Casp6 inh 78* and SIRT5 inh 25*.
Screening COC(=O)[C@@H]1[C@@H](CO)[C@@H]2Cn3c(ccc(C4=CCCCC4)c3=O)[C@H]1N2C(=O)Cc1ccccn1 returned FGF22 binding 0, ERAP1 inh -1, Casp6 inh 0 and SIRT5 inh -19.
COc1cccc(N2C(=O)NC(=O)/C(=C/c3ccc([N+](=O)[O-])s3)C2=O)c1 was read as Casp6 inh 47* and SIRT5 inh 15*.
COc1ccc(C#Cc2ccc([C@H]3[C@H]4CN(C(=O)Cc5cccnc5)CCCCN4[C@H]3CO)cc2)cc1 was read as FGF22 binding 0, ERAP1 inh 0, Casp6 inh 3 and SIRT5 inh 6.
Screening CN(c1ccccc1)P(=O)(N1CC1)N1CC1 returned FGF22 binding 1, ERAP1 inh -2, Casp6 inh -78 and SIRT5 inh 16*.
`C[N+]1(CC2COC(c3ccco3)O2)CCCCC1` (stereo unspecified) gave FGF22 binding 0, ERAP1 inh 80*, Casp6 inh 1 and SIRT5 inh 0.
Screening COc1cccc(C(=O)C2CCCN(Cc3cccc(C)n3)C2)c1 (stereo unspecified) returned FGF22 binding 44*, ERAP1 inh -3, Casp6 inh -1 and SIRT5 inh 3.
Screening COc1ccc(OC(=O)N(C)C[C@H]2OCc3cnnn3CCCC(=O)N([C@@H](C)CO)C[C@H]2C)cc1 returned FGF22 binding 0, ERAP1 inh -5, Casp6 inh 9 and SIRT5 inh 15*!.
O=C1NC(=O)N(Cc2ccc(F)cc2)C(=O)/C1=C\c1ccc([N+](=O)[O-])s1 was read as FGF22 binding 0, ERAP1 inh 0, Casp6 inh 32 and SIRT5 inh 28*.
Screening COC(=O)[C@H]1[C@H](CO)[C@H]2Cn3c(ccc(-c4ccccc4F)c3=O)[C@@H]1N2C(=O)C1CC1 returned FGF22 binding 0, ERAP1 inh 1, Casp6 inh 0 and SIRT5 inh -8.
C/C=C/c1ccc(C2[C@@H]3CN(Cc4cccc(F)c4)C[C@H]2N3)cc1 (stereo partly specified) was read as ERAP1 inh 2, Casp6 inh 0 and SIRT5 inh 5.
For COc1ccc(C#Cc2ccc([C@H]3[C@H]4CN(C(=O)Cc5ccncc5)CCCCN4[C@H]3CO)cc2)cc1 the results were FGF22 binding 1, ERAP1 inh -1, Casp6 inh 0 and SIRT5 inh 5.
CN1CCC2(CC1)C(C#N)=C(N)NC(S)=C2C#N was read as FGF22 binding 0, ERAP1 inh 1, Casp6 inh 47*! and SIRT5 inh -1.
Screening COc1ccccc1N1C(=O)NC(=O)/C(=C\c2cnn(-c3ccccc3)c2)C1=O returned FGF22 binding 0, ERAP1 inh 3, Casp6 inh 14 and SIRT5 inh 1.
O=C(Cc1ccccc1)N1CCCCN2[C@H](C1)[C@@H](c1ccc(C#Cc3ccccc3)cc1)[C@@H]2CO was read as FGF22 binding 0, ERAP1 inh -2, Casp6 inh 1 and SIRT5 inh -2.
For COc1ccc(C=C2C(=O)NC(=S)NC2=O)cc1OC the results were FGF22 binding 0, ERAP1 inh 37*, Casp6 inh 26 and SIRT5 inh 2.
For Cc1nn(Cc2ccccc2)c(C)c1C(=O)OCC(=O)Nc1cc(S(C)(=O)=O)ccc1Cl the results were FGF22 binding 43*, ERAP1 inh -2 and Casp6 inh -2.
`COc1ccc(N2C(=O)NC(=O)/C(=C/c3ccc(N4CCOCC4)cc3)C2=O)cc1` gave FGF22 binding 0, ERAP1 inh 4, Casp6 inh 1 and SIRT5 inh 1.
CCOP(=O)(OCC)C(NC(=O)c1ccccc1)=C(Cl)Cl was read as FGF22 binding 0, ERAP1 inh -4, Casp6 inh 3 and SIRT5 inh -6.
For CCC(=O)C(CCN1CCOCC1)(c1ccccc1)c1ccccc1 the results were FGF22 binding 0, Casp6 inh 0 and SIRT5 inh -3.

Screening data deposited in PubChem BioAssay by Broad Institute.
